Test [1] can be described thus: qHTS assay to identify small molecule antagonists of the estrogen related receptor (ERR) signaling pathway from Tox21 library - cell viability counter screen (AID 1224834). Note: nearly all actives have a fitted effect of over 30% in size. Note: potency is the fitted concentration of half-maximal effect. In outline:
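Fluorescence from CellTiter-Fluor gives the viability read-out, taken 30 min after reagent addition. Before that, ERR cells seeded 6 h earlier were incubated with compounds for 17.5 h at 37 C.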

A short description of test [2]: qHTS assay to identify small molecule antagonists of the constitutive androstane receptor (CAR) signaling pathway - cell viability counter screen (AID 1224837). Note: nearly all actives have a fitted effect of over 45% in size. In outline:
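HepG2-CYP2B6-hCAR cells, 2500/well, 4 hr pre-incubation; compound titration, 15 conc.; CITCO 50 nM final; 23 hr, 37 C/5% CO2; CellTiter-Fluor, fluorescence intensity.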

Test [3] deals with Nuclear receptor subfamily 1 group I member 3 (Homo sapiens) (UniProt Q14994). The test is described as follows: qHTS assay to identify small molecule antagonists of the constitutive androstane receptor (CAR) signaling pathway (AID 1224838).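 Note: HepG2 cells stably expressing hCAR with CYP2B6 luciferase reporter stimulated by CITCO; nearly all actives have a fitted effect of over 40% in size.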 In outline:
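HepG2-CYP2B6-hCAR cells; 4 h pre-incubation; cpd (15 conc) + CITCO 50 nM final; 24 h, 37 C/5% CO2; ONE-Glo, luminescence.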

Test [4] shares this target. In words: qHTS assay to identify small molecule agonists of the constitutive androstane receptor (CAR) signaling pathway (AID 1224839).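 Note: HepG2 cells stably carrying human CAR and a CYP2B6 luciferase reporter; nearly all actives have a fitted effect of over 15% in size.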 The procedure, abridged: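 Luminescent ONE-Glo read-out after 24 hr, 37 C exposure of double-stable HepG2-CYP2B6-hCAR reporter cells to a 15-point compound series, in the presence of 0.75 uM PK11195 (final).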
Test [5] is described as follows: qHTS assay to identify small molecule antagonists of the estrogen related receptor signaling pathway with the pleiotropic PPARgamma coactivator (PGC) from Tox21 10K library - cell viability counter screen (AID 1224840; active = well fitted cell-killing curve with a large enough effect in the repeat runs, not every such curve was filed as active; note: nearly all actives have a fitted effect of over 40% in size). In outline:
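PGC/ERR cells, 2,000/well; 6 h pre-incubation 37 C/5% CO2; cpd in DMSO via pin tool; 17.5 h 37 C; CellTiter-Fluor, 30 min; fluorescence.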

Test [6] in a line: qHTS assay to identify small molecule antagonists of the estrogen related receptor signaling pathway with the pleiotropic PPARgamma coactivator (PGC) from Tox21 10K library (AID 1224841; call rule not given here; note: actives are mostly falling curves and most rising ones were filed inactive; nearly all actives have a fitted effect of over 50% in size; note: potency is the fitted concentration of half-maximal effect). The procedure, abridged: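 PGC/ERR cell line, 2,000 cells/well; 6 h pre-incubation 37 C/5% CO2; compounds (DMSO) pinned in; 18 h, 37 C; One-Glo, 30 min RT; luminescence.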
The nature of test [7]: qHTS assay to identify small molecule agonists of the estrogen related receptor signaling pathway with the pleiotropic PPARgamma coactivator (PGC) from Tox21 10K library (AID 1224842). Note: nearly all actives have a fitted effect of over 15% in size. In outline:
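PGC/ERR reporter cells (NTP line) were seeded 2,000 per well, rested 6 h at 37 C/5% CO2, then pin-dosed with compounds in DMSO for 18 h at 37 C; luciferase read by One-Glo luminescence after 30 min at room temperature.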

Test [8] is described as follows: qHTS assay to identify small molecule agonists of the hypoxia (HIF-1) signaling pathway - cell viability counter screen (AID 1224844; calls by dose curve; note: nearly all actives have a fitted effect of over 50% in size). The procedure, abridged:
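ME-180 HRE-bla cells, 2,000/well, 0.5% dialyzed FBS; 5 hr settle, 17 hr compound at 37C/5% CO2; CCF4-AM reporter read first, then CellTiter-Glo luminescence after 30 min RT.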

Test [9] in a line: qHTS assay to identify small molecule agonists of H2AX (AID 1224845; active = well fitted activation curve with a large enough effect in the signal ratio in the repeat runs, not every such curve was filed as active; the % refers to the signal ratio). In outline: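 Wild-type CHO-K1 cells plated overnight, then exposed 3 hr at 37C to compounds at 15 concentrations (0.76% DMSO). Lysed, then HTRF anti-pH2AX(S139)-cryptate/anti-H2AX-d2 detection after 24 hr at room temperature; emissions 665 and 620 nm.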
Test [10] can be described thus: qHTS assay to identify small molecule agonists of the hypoxia (HIF-1) signaling pathway (AID 1224846; active = well fitted activation curve with a large enough effect in the signal ratio in the repeat runs, not every such curve was filed as active; the % refers to the signal ratio). In outline:
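Cell line: CellSensor HRE-bla ME-180; 2,000 cells/well; 0.5% dialyzed FBS; 5 h preincubation; DMSO compound pin transfer; 17 h, 37C, 5% CO2; CCF4-AM added; bla FRET signal scored for activation.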

Test [11] in a line: qHTS assay to identify small molecule agonists of H2AX - cell viability counter screen (AID 1224847; calls by dose curve; note: top concentration of the series differs between compounds; nearly all actives have a fitted effect of over 30% in size). In outline:
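Counter-screen for viability: CellTiter-Glo ATP luminescence read after 3 h compound treatment (15-point titration, 0.76% DMSO final) of CHO-K1 cells at 37C, with 30 min room-temperature reagent incubation.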

A short description of test [12]: qHTS assay to identify small molecule antagonists of the estrogen related receptor (ERR) signaling pathway from Tox21 library (AID 1224848). Note: nearly all actives have a fitted effect of over 50% in size. Note: potency is the fitted concentration of half-maximal effect. The procedure, abridged: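 Cells: ERR line, 2,000/well; 6 h preincubation 37 C/5% CO2. Cpd in DMSO via pin tool; 18 h, 37 C. ONE-Glo, 30 min RT, luminescence.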
Test [13] in a line: qHTS assay to identify small molecule agonists of the estrogen related receptor (ERR) signaling pathway from Tox21 library (AID 1224849; calls by dose curve; note: nearly all actives have a fitted effect of over 15% in size). The conditions noted are these: ERR reporter cell line, ONE-Glo luciferase, 18 h; at 92.4 µM (top of the series) unless noted. In outline:
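ERR cells, 6 h pre-incubation 37 C/5% CO2; cpd in DMSO pinned; 18 h 37 C; ONE-Glo added, 30 min RT; luminescence read. Agonist mode, qHTS.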

Test [14] in a line: qHTS RealTime-Glo MT Cell Viability Assay in HepG2 cells - 24 hour (AID 1224867). Note: nearly all actives have a fitted effect of over 50% in size. The procedure, abridged:
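Tox21 10K library screened in qHTS format on HepG2 cells carrying RealTime-Glo reagents. Compounds were added after a 5 h preincubation, and the luminescent signal from continuous culture was measured repeatedly during 40 h treatment.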

The nature of test [15]: qHTS RealTime-Glo MT Cell Viability Assay in HEK293 cells - 32 hour (AID 1224868). Note: nearly all actives have a fitted effect of over 50% in size. Note: potency is the fitted concentration of half-maximal effect. In outline:
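Luminescence generated by NanoLuc from substrate produced by living HEK293 cells served as the viability signal. Each value reflects the reading at its stated time point during continuous 40 h compound exposure at 37 C.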

Test [16] can be described thus: A CellTox Green Cytotoxicity Assay to monitor cytotoxicity in HEK293 cells - 0 hour (AID 1224869). Note: nearly all actives have a fitted effect of over 50% in size. The procedure, abridged:
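Nonlytic real-time cytotoxicity: HEK293 + CellTox Green reagent plated, 5 h preincubation, pintool compound addition (23 nL in DMSO), 37 C for 40 h, fluorescence measured at successive time points.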

Test [17] addresses Thyrotropin receptor (Homo sapiens) (UniProt P16473). The test is described as follows: qHTS assay to identify small molecule agonists of the thyroid stimulating hormone receptor (TSHR) signaling pathway (AID 1224843; calls by dose curve; note: nearly all actives have a fitted effect of over 45% in size; note: potency is the fitted concentration of half-maximal effect). In outline: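 TSHR-expressing HEK293 cells (800 per well) were exposed to compounds for 30 min at room temperature. cAMP was then detected by HTRF competition with cAMP-d2 and anti-cAMP cryptate, read after 1 h at room temperature. Fifteen concentrations, triplicate.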

Test [18] can be described thus: qHTS assay to identify small molecule agonists of the constitutive androstane receptor (CAR) signaling pathway - cell viability counter screen (AID 1224836). Note: nearly all actives have a fitted effect of over 45% in size. In outline:
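Cell viability multiplexed with the CAR agonist screen: CellTiter-Fluor fluorescence after 23 hr at 37 C. HepG2-CYP2B6-hCAR cells got compounds at 15 concentrations with PK11195 at 0.75 uM final.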

Test [19] addresses Luciferin 4-monooxygenase (Photinus pyralis) (UniProt P08659). The test is described as follows: qHTS assay to identify small molecule inhibitors of firefly luciferase (AID 1224835). Note: nearly all actives have a fitted effect of over 25% in size. The procedure, abridged: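 Quantitative HTS format; KM concentrations of both substrates. Purified P. pyralis FLuc activity quantified from luminescence images.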

Values without a mark were called inactive. Inconclusive results are not listed. Active and inactive are the calls of the source. Unless noted, calls come from the whole dose curve; as a rule, active = well fitted curve in the direction sought with a large enough effect in the repeat runs; inconclusive = weak or mixed curves; inactive = no such curve, though single readings can be large; an effect the other way counts as inactive or inconclusive.
% is set by controls: 0 for no effect and ±100 for the full control effect.

Luciferin 4-monooxygenase (Photinus pyralis), sequence (P08659 whole entry, looked up): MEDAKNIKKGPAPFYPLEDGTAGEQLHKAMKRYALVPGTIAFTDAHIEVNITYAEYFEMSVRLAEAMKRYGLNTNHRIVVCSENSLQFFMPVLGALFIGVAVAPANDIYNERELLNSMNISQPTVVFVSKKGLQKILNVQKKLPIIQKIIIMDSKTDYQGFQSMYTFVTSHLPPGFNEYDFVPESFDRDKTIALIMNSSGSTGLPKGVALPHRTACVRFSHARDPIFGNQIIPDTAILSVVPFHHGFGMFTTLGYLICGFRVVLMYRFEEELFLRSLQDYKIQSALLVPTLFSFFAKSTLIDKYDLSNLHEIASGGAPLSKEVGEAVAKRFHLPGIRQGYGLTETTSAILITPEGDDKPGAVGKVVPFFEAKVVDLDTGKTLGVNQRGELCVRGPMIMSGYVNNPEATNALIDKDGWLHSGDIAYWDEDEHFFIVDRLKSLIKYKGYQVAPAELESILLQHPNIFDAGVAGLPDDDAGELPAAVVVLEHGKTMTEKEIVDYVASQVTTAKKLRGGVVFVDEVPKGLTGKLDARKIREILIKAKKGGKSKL
Nuclear receptor subfamily 1 group I member 3 (Homo sapiens), sequence (Q14994 whole entry, looked up): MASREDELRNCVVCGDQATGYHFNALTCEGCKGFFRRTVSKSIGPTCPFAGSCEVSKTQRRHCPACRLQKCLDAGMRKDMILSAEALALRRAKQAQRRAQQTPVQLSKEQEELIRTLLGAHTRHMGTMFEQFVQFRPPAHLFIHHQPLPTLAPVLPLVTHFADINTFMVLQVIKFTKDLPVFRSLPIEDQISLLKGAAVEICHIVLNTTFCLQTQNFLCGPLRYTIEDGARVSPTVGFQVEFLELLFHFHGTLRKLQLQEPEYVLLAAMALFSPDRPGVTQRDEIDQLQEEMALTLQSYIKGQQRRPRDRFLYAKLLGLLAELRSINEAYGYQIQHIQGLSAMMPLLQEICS
Thyrotropin receptor (Homo sapiens), sequence (P16473 whole entry, looked up): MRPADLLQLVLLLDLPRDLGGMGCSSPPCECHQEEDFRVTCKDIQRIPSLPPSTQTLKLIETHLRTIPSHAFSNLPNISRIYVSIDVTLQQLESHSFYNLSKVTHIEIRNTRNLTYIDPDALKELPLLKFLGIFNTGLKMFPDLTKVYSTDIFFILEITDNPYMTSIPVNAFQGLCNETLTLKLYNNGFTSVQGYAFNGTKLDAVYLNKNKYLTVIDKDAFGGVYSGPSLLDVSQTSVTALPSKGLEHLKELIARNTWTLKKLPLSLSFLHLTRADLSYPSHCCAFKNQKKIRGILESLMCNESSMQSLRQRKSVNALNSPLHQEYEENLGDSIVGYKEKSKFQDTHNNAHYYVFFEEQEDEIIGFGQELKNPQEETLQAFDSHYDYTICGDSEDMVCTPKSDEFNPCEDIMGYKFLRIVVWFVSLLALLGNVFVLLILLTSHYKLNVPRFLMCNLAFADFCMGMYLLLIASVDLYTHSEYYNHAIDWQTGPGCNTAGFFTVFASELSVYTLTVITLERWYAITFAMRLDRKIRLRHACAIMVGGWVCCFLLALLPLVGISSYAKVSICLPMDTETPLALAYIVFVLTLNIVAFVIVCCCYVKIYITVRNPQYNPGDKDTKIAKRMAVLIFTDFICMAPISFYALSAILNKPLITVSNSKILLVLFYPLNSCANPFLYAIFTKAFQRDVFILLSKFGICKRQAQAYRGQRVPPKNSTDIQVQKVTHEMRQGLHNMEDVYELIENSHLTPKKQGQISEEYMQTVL

For the compound `CC(C)COC(=O)COc1cc(Cl)c(Cl)cc1Cl`, the Potency entry in [1], in test [2], in test [3], in test [4], in [5] and in [6] was “inactive” in each case. The Potency entry in [7], in test [8], in test [9], in test [11], in [12] and in test [14] was “inactive” throughout. The Potency entry in test [15] and in test [16] was “inactive” in each case. Moreover, the call in test [10] was inactive. Further, the activity change, positive = activation in test [13] is -0.133%.
`COc1cc(C(C)=O)ccc1OCCCN1CCC(c2noc3cc(F)ccc23)CC1`: the Potency entry in test [2], in test [3], in test [4], in test [17], in [9] and in test [11] was “inactive” throughout. In [16], the Potency result was “inactive”. Also, in test [10], the compound was called inactive. Moreover, the Potency in test [15] is 10.7 µM (active).
As for `Cc1cccc(C)c1NC(=O)c1cc(S(N)(=O)=O)c(Cl)cc1O`, the Potency result in test [1], in test [18], in [2], in test [3], in test [4] and in [5] was “inactive” each time. Also, the Potency entry in test [17], in test [8], in test [11], in test [14] and in test [16] was “inactive” each time. In addition, in [10], the call was inactive.
On to `CCCCCCCCCCCCCOS(=O)(=O)O`, for which the Potency result in test [1], in [18], in test [2], in [5], in test [17] and in [11] was “inactive” throughout. The Potency result in test [14] and in [15] was “inactive” in each case.
With `CC/C=C\C/C=C\C/C=C\CCCCCCCC(=O)OCC`, the Potency result in test [19], in [18], in [2], in test [7], in test [17] and in test [11] was “inactive” each time. In addition, the Potency result in test [14] and in [16] was “inactive” throughout. In [10], the result was inactive. Also, the activity change, positive = activation in test [13] is -28.4%.
For the compound `CCN(CC)C(=O)/C(C#N)=C/c1cc(O)c(O)c([N+](=O)[O-])c1`, the Potency in test [1] is 26.6 µM (active). Also, the Potency entry in test [19], in test [3], in test [4], in [17], in test [11] and in [14] was “inactive” in each case. Further, the Potency entry in [16] is “inactive”.
For the compound `CCCCCCCC(=O)Oc1c(Br)cc(C#N)cc1Br`, the Potency entry in test [19], in [18], in test [2], in test [3], in [4] and in test [5] was “inactive” each time. For the same compound, the Potency result in test [7], in test [17], in test [8], in [9], in [14] and in test [16] was “inactive” in each case. Also, the Potency in [6] was 43.1 µM (active); in [12] it was 48.4 µM (active); in test [15], 38.8 µM (active). For the same compound, the activity change, positive = activation in test [13] was -61.8%.
With `CCCCCC`, the Potency result in test [1], in test [18], in [2], in [3], in [4] and in test [17] was “inactive” throughout. For the same compound, the Potency entry in [8], in [9], in [11], in [14], in [15] and in test [16] was “inactive” in each case. Also, the compound was classed as inactive in test [10].
Consider `Cc1cc(CCC(=O)OCCOCCOCCOC(=O)CCc2cc(C)c(O)c(C(C)(C)C)c2)cc(C(C)(C)C)c1O`, for which the Potency result in test [19], in test [18], in test [2], in test [3], in test [4] and in [5] was “inactive” in each case. Moreover, the Potency result in test [8], in [9], in [11], in test [14], in test [15] and in test [16] was “inactive” each time. Also, in test [17], the Potency is 15 µM (active). In test [10], the outcome was inactive.
For the compound `c1ccc(CCCc2ccncc2)cc1`, the Potency entry in test [1], in [2], in [9], in test [14] and in test [16] was “inactive” in each case. In addition, in [10], the call was inactive.

The values above are taken from PubChem BioAssay (Tox21).
